HP1b chromo inh = inhibitors of HP1-beta chromodomain binding to methylated histone tails | P83916 | AlphaScreen HP1-beta / biotin-H3K9me3 peptide binding | Potency, µM (series often up to 114 µM), most hits filed as inhibitors | actives 0.56% (n = 390,000) | AID 540317; note: nearly all actives have a fitted effect of over 70% in size
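AlphaScreen: HP1-beta (50 nM) preformed 30 min with biotin-H3(1-18)K9me3 peptide (50 nM) in PBS pH 7.4, 0.01% Tween-20. Compound added for 30 min at RT, then streptavidin donor/nickel chelate acceptor beads (10 ug/mL) for 30 min.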
L3MBTL1 block = inhibitors of human L3MBTL1 | Q9Y468 | AlphaScreen L3MBTL1–H3K9me1 peptide binding | Potency, µM (series often up to 57.1 µM), most hits filed as inhibitors | actives 0.66% (n = 230,000) | AID 485360; note: nearly all actives have a fitted effect of over 60% in size
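First, the protein-peptide complex forms for 30 min at room temperature (L3MBTL1 50 nM, biotinylated H3K9me1 peptide 75 nM). Next, compounds are pin-transferred and incubated 30 min. Finally, AlphaScreen beads are added and read after 30 min.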
G9a inh = G9a (human) methyltransferase inhibition; Q96KQ7; G9a H3K9 monomethylation, AlphaScreen, 2 h; Potency, µM (top dose mostly 102 µM), hits mostly inhibitors; actives 8.8% (n = 350,000); note: nearly all actives have a fitted effect of over 75% in size
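AlphaScreen detection with an anti-monomethyl H3K9 antibody quantified product after a 2 h room-temperature reaction containing 500 nM biotinylated H3K9 peptide, 20 µM SAM and 20 nM enzyme, which had been preincubated 15 min with compound.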
BAZ2B inh = BAZ2B (human) inhibition; Potency, µM (series often up to 114 µM), hits mostly inhibitors; Q9UIF8; AID 504333; AlphaScreen BAZ2B-H3K14Ac peptide displacement; actives 4.4% (n = 360,000); note: nearly all actives have a fitted effect of over 60% in size
Target sequence (Q9UIF8 whole entry, looked up): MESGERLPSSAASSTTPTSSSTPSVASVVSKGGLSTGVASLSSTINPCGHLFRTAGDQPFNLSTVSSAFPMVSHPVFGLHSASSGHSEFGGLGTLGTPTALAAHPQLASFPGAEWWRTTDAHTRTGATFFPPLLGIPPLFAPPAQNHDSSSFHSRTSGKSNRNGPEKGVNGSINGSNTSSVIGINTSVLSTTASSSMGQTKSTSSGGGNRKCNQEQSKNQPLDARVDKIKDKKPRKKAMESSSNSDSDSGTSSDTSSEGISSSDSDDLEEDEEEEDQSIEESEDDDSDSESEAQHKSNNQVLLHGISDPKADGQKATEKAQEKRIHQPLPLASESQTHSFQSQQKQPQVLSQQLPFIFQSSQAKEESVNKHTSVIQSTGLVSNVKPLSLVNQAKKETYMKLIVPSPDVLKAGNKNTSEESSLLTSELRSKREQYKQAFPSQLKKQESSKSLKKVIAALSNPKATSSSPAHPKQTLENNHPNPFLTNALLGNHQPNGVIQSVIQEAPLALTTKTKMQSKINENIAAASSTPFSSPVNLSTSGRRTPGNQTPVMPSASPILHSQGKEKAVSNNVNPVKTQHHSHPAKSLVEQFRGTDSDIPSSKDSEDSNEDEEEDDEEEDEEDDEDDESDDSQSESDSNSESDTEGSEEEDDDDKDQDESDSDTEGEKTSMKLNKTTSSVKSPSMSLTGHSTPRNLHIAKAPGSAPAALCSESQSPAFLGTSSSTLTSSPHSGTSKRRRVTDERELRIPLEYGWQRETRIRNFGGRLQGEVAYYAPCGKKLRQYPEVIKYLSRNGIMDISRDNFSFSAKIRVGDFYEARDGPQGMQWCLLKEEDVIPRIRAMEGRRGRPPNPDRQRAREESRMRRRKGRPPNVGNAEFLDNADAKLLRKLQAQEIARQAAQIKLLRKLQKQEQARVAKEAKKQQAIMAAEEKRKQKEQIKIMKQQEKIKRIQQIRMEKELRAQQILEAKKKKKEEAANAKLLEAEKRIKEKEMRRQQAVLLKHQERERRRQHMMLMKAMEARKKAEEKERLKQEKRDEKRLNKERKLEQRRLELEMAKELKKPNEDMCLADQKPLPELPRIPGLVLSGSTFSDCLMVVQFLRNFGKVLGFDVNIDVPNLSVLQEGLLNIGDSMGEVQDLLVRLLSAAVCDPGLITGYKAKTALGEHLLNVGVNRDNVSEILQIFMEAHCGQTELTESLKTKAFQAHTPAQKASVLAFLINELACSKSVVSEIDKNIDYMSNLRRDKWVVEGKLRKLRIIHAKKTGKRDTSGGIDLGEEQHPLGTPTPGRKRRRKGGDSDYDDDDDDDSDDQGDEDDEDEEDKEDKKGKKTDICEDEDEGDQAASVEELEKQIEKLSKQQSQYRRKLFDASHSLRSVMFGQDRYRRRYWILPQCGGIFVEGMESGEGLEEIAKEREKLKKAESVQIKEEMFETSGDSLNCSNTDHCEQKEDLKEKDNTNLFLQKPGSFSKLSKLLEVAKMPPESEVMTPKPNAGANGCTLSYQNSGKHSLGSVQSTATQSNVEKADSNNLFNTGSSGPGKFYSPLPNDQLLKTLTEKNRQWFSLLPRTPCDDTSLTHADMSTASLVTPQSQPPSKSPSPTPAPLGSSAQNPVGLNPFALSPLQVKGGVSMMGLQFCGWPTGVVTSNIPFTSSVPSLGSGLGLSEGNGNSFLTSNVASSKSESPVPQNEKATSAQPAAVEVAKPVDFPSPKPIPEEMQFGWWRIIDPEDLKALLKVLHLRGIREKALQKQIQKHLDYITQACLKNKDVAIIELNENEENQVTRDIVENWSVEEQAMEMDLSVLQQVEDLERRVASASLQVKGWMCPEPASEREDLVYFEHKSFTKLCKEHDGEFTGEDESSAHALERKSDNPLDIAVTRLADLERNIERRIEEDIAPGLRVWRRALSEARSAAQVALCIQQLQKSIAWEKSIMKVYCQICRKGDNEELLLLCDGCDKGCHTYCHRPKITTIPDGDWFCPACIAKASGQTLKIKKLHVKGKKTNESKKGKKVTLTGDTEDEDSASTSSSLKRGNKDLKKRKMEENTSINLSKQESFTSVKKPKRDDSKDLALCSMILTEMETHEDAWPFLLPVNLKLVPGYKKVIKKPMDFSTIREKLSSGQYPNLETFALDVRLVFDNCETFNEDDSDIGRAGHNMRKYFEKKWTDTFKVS
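Multi-concentration screen (max 110 uM) measuring displacement of acetylated histone H3 peptide from BAZ2B by AlphaScreen, using 50 nM protein, 50 nM peptide and 10 ug/mL streptavidin donor plus Ni-chelate acceptor beads.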
JMJD2A Tudor inh = JMJD2A Tudor domain (human) inhibition; O75164; AlphaScreen JMJD2A-Tudor / H3K4me3 peptide binding; Potency, µM (titrated, usually from 114 µM), most hits filed as inhibitors; actives 4.4% (n = 390,000); AID 504339; note: nearly all actives have a fitted effect of over 50% in size
GLS inhibitor = inhibitors of human glutaminase (GLS) | O94925 | GLS enzymatic activity, qHTS titration | Potency, µM (highest dose often 45.5 µM), most hits filed as inhibitors | actives 0.21% (n = 410,000) | AID 624170
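Enzyme dispensed in phosphate buffer (45 mM, pH 8.2, 0.02% Tween-20), compounds pinned in, then 1 mM L-glutamine solution and the glutamate oxidase–HRP–Amplex Red mix added; fluorescence read immediately and again after 30 min at room temperature.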
A number is an active result; i = inactive; ? = inconclusive; nt = not tested or not shown; [ ] = dose if it differs, or a comment. The list is not random: actives were taken first. Their share in the collection is about 10%. Calls come from the whole dose curve; as a rule, active = well fitted curve in the direction sought with a large enough effect; inconclusive = small, poorly fitted or top-dose-only effect, or another doubt; inactive = no such curve, though single readings can be large; an effect the other way counts as inactive or inconclusive.

SMILES | HP1b chromo inh | L3MBTL1 block | G9a inh | BAZ2B inh | JMJD2A Tudor inh | GLS inhibitor
Cc1c2cnn(-c3ccccc3)c(=O)c2c(C)n1CC(=O)Nc1ccccc1Br | i | nt | i | i | i | i
CS(=O)(=O)n1nc(-c2cccnc2)nc1NCc1ccccc1 | i | i | i | i | i | i
NC(=O)c1ccc[n+]([C@@H]2OC(COP(=O)([O-])OP(=O)(O)OCC3OC(n4cnc5c(N)ncnc54)C(O)C3O)C(O)C2O)c1 (stereo not given in full) | nt | nt | i[2.33 µM] | nt | nt | nt
c1ccc2c(c1)nc(NCCN1CCOCC1)c1nncn12 | i | i | 50µM | i | i | i
CN1CCN(C(=S)C(=O)Nc2ccc(Br)cc2)CC1 | ? | i | 2.51µM | i | 89.1µM | i
CCOc1ccccc1CN1CCN(S(=O)(=O)c2ccccc2)CC1 | i | nt | i | i | i | i
C#CCOCCOCCOCCNc1nc(N2CCN(C(=O)[C@H](Cc3ccc(O)cc3)n3cc([C@@H](N)C(C)CC)nn3)CC2)nc(N2CCN(C(=O)[C@H](Cc3cc4ccccc4[nH]3)n3cc([C@@H](N)C(C)CC)nn3)CC2)n1 (stereo not given in full) | i | ? | i | 28.2µM | 44.7µM | i
COc1ccc(C(C(=O)NC2CCCC2)N(C(=O)c2snc(C(N)=O)c2N)c2cccc(O)c2)cc1 (stereo not given) | i | nt | 71µM | ? | ? | i
CN1CCN(C(c2ccc(Cl)cc2Cl)c2sc3nc(-c4ccco4)nn3c2O)CC1 (stereo not given) | i | nt | i | i | i | i
Cc1cc(C(F)F)n2nc(C(=O)Nc3sc4c(c3C(N)=O)CCC4)nc2n1 | i | i | 40µM | i | i | i
Cc1ccc(S(=O)(=O)NNC(=O)c2cccnc2)cc1 | i | nt | i | nt | i | i
Cc1ccc(NC(=O)Cn2c(=O)n(Cc3ccco3)c(=O)c3oc4ccccc4c32)cc1C | i | nt | i | i | i | i
NC1CCN(c2nc3c(cc2F)c(=O)c(C(=O)O)cn3-c2ccc(F)cc2F)C1 (stereo not given) | i | nt | i[12.7 µM] | nt | 50µM | i
Cc1nc2cc(-c3cccc(F)c3)nn2c(C)c1CCC(=O)Nc1ccccc1C(N)=O | i | nt | i | i | i | i
Cc1cccn2c(Nc3ccccc3)c(-c3ccccn3)nc12 | i | nt | 40µM | 18µM | 13µM | i
N#CCCSc1ccccc1NC(=O)c1ccc(S(=O)(=O)N2CCCC2)cc1 | nt | i | 10µM | i | nt | nt
Cc1cccc(CNc2nc(-c3ccc4c(c3)OCO4)nc3ccccc23)c1 | nt | nt | i[0.501 µM] | nt | nt | nt
COc1cc(C2C=C(c3cccs3)Nc3ncnn32)cc(OC)c1OC (stereo not given) | i | i | 32µM | i | ? | i
Cc1ccc(N=Nc2ccc3ccccc3c2O)cc1 | ? | ? | 2µM | 1.12µM | 3.16µM | i
NS(=O)(=O)c1ccc(Nc2nc(-c3ccc(O)cc3O)cs2)cc1 | i | nt | i | ? | i | i
O=C(/C=C/c1cccnc1)c1ccc([N+](=O)[O-])cc1 | i | nt | 12.6µM | i | ? | i
O=[N+]([O-])c1ccccc1N/N=C1\CC2CC=CC12 (stereo not given) | 18µM | ? | 11µM | 13µM | 40µM | i
COc1cccc(-n2c(C)c3c(OC)cccc(=O)c3c2C)c1 | i | i | ? | 56µM | ? | i
Cc1ccc(C)c(S(=O)(=O)NCC(c2ccco2)S(=O)(=O)c2ccc(F)cc2)c1 (stereo not given) | i | nt | i | i | i | i
Cc1ccc(S(=O)(=O)Nc2cc3c(cc2C)n(C)c(=O)c(=O)n3C)cc1 | i | nt | i | i | i | i
SMILES | HP1b chromo inh | L3MBTL1 block | G9a inh | BAZ2B inh | JMJD2A Tudor inh | GLS inhibitor
CCn1c(-c2ccccc2)csc1=Nc1ccc(O)cc1 | ? | ? | 3.5µM | 20µM | 32µM | i
c1ccc2nc3c(nc2c1)c1ccccc1n3CCN1CCOCC1 | i | i[11.4 µM] | i[12.7 µM] | i | i | i
CN(C)c1ccc(N2C(=O)CSC2=S)cc1 | ? | ? | ? | 40µM | 40µM | i
O=[N+]([O-])c1ccc(Nc2ccc(F)cc2)nc1 | i | i | i | i | i | i
CCN(Cc1ccccc1)c1ccc(Br)cn1 | nt | nt | nt | nt | i | nt
CCOC(=O)c1ccc(N2CCN(c3ccccc3F)CC2)c(NC(=O)Nc2cccc(OC)c2)c1 | i | i | i | i | i | i
O=C(NC(NNc1ccc([N+](=O)[O-])cc1)(C(F)(F)F)C(F)(F)F)c1ccc(F)cc1 | ? | i | 13µM | ? | ? | i
CCNc1ncc2nc(-c3cc(F)cc(F)c3)c(=O)n(CCC#N)c2n1 | nt | nt | i[0.501 µM] | nt | nt | nt
CCCCCCCCCCCCCCCC(=O)OC[C@H](O)[C@H]1OC[C@@H](O)[C@@H]1O | nt | nt | i[12.7 µM] | nt | nt | i
CCOC(=O)c1c(NC(=O)Nc2ccc(C)cc2)sc2c1CCN(C)C2 | i | i | i | i | i | i
COC(=O)c1sc2c(c1C)c(=O)n(-c1ccccc1)c(=O)n2CC(=O)Nc1cccc(C)c1 | i | nt | i | i | i | i
CCc1nnc(NC(=O)CSc2ccc(-c3ccc(F)cc3)nn2)s1 | nt | i | 44.7µM | i | nt | nt
COc1cccc(Nc2ccc(C(=O)O)cc2N)c1 | i | nt | ? | i | i | 3.2µM
CC(C)NC(=S)N/N=C/c1ccc(N2CCOCC2)cc1 | i | i | i | i | i | i
CCOC(=O)c1oc2c(O)c(O)ccc2c(=O)c1-c1nncn1-c1ccccc1 | i | ? | 3.16µM | ? | ? | i
CCOc1ccccc1-n1c(CN2CCN(C(=O)c3ccco3)CC2)nc2ccccc2c1=O | i | i[11.4 µM] | 14µM | i | i | i
CCOc1cc(/C=C2\C(=N)N3N=C(N4CCCCC4)SC3=NC2=O)ccc1OC(=O)c1ccco1 | i | i | ? | ? | ? | i
Cc1ccc(OCC(=O)OCCN2C(=O)c3ccccc3C2=O)cc1C | i | i | i | i | i | i
CCN(CC)S(=O)(=O)c1ccc(N2CCOCC2)c(NC(=O)c2ccco2)c1 | i | i | nt | nt | i | i
COc1ccc(CN(C)CC(=O)NC(=O)NCc2ccccc2)c(OC)c1 | i | i | i | i | i | i
OCCNC(=S)Nc1ccc2nsnc2c1 | i | nt | 35µM | i | i | i
Cc1cccc(NC(=O)Cc2nc(-c3c[nH]c(C(=O)N4CCCC4)c3)cs2)c1 | i | i | 56.2µM | ? | ? | i
O=c1c2ccccc2c(C=NC2CCN(Cc3ccccc3)CC2)c(O)n1Cc1ccc2c(c1)OCO2 | nt | i | 8.91µM | 8.91µM | nt | nt

High-throughput results (PubChem)
